We go through 32 molecules from PubChem BioAssay (EPA / NIEHS).

Molecules are shown by their SMILES. Records with an inconclusive call do not appear. Active and inactive are the calls of the source. How the source made its calls, unless noted: active means hit-call score of the fitted dose curve at least 0.9, where 1 is the maximum; inconclusive means response in the unintended direction; inactive means score below 0.9.

The target in one test is Peroxisome proliferator-activated receptor gamma (Homo sapiens) (UniProt P37231). The test can be described thus: OT_PPARg_PPARgSRC1_0480: Odyssey Thera (OT) 8-hour Protein-Complementation Assay for Peroxisome Proliferator-activated Receptor Gamma / SRC-1 Co-activator (AID 2283387).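 Further: nuclear to cytoplasmic split Venus YFP fluorescence ratio reporting PPARg SRC-1 interaction.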
Sequence of Peroxisome proliferator-activated receptor gamma (Homo sapiens) (P37231 whole entry, looked up): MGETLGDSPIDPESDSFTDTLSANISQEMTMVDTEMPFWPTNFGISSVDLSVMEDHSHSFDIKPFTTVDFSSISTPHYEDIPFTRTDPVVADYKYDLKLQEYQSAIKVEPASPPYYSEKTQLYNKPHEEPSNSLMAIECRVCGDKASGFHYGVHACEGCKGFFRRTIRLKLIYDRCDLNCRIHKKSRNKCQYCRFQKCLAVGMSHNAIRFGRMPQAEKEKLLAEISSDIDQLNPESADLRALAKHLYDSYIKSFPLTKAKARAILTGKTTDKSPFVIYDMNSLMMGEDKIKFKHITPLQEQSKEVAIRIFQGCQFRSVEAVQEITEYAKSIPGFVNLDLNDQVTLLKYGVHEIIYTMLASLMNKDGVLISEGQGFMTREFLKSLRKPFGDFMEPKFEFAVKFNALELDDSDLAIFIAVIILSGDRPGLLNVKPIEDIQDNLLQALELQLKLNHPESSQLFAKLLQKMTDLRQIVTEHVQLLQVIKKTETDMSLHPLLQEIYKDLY
Conditions: not given
The method, boiled down:
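Split-YFP (IFP1/IFP2) PPARg/SRC-1 reporter, HEK293T, 37 °C, 5% CO2; 8 h compound; formaldehyde fix + Draq5; high-content imaging, N/C ratio, ≥350 cells/image, positive direction vs DMSO.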
For `CCCCCCCC/C=C\CCCCCCCC(=O)OCC(O)CO` (stereo not given), the outcome was inactive.

For `COCCOCCC[Si](C)(O[Si](C)(C)C)O[Si](C)(C)C`, the call was inactive.

For the molecule `CCC(Cc1c(I)cc(I)c(N)c1I)C(=O)O` (stereo not given), the result was inactive.

With `CCCCOC(=O)[C@H](C)O`, the result was inactive.

On to `N#Cc1ccccc1O`, for which the outcome was inactive.

For the molecule `CC(=O)CCC(C)C`, the outcome was inactive.

On to `CCCCCCCCCc1ccc(OCCO)cc1`, for which the molecule was classed as inactive.

For the molecule `O=C1C=CC(=O)N1c1ccccc1`, the call was inactive.

Turning to `CC(C)OC=O`, the result was inactive.

In the case of `CCCCCCCCCCCCC[N+](C)(C)Cc1ccccc1`, the result was inactive.

Take `CC(C)(C)c1cc(Cc2cc(C(C)(C)C)c(O)c(C(C)(C)C)c2)cc(C(C)(C)C)c1O`: the result was inactive.

Regarding `Cc1ccc(O)c(-n2nc3ccccc3n2)c1`, the result was inactive.

For the molecule `CC(C)Nc1ccc(NC(C)C)c2c1C(=O)c1ccccc1C2=O`, the result was inactive.

On to `CCOC(=O)C1CC(=O)C(=C(O)C2CC2)C(=O)C1` (stereo not given), for which the result was inactive.

`CCCCC(CC)COC(=O)c1ccc(N(C)C)cc1` (stereo not given): the molecule was classed as inactive.

On to `OCC1CCCO1` (stereo not given), for which the call was inactive.

Take `F[Si-2](F)(F)(F)(F)F`: the call was inactive.

Take `CCN=C1C=CC(=C(c2ccc(N(CC)CC)cc2)c2ccc(N(CC)CC)cc2)c2ccccc21`: the molecule was called inactive.

In the case of `C[C@]12CC[C@H]3C(=CCc4cc(O)ccc43)[C@@H]1CCC2=O`, the call was inactive.

Regarding `CCCCCCCC/C=C\CCCCCCCC(=O)N(C)CC(=O)O`, the molecule was called inactive.

For `CCCCCCCCCCCCCC[P+](CCCC)(CCCC)CCCC`, the result was inactive.

In the case of `CCc1cc(Cc2cc(CC)c(N)c(CC)c2)cc(CC)c1N`, the molecule was called inactive.

For `CCOC(OCC)OCC`, the call was inactive.

Regarding `O=C(c1ccccc1)c1ccc(O)cc1O`, the molecule was called inactive.

On to `CCN=c1cc2oc3cc(NCC)c(C)cc3c(-c3ccccc3C(=O)OCC)c-2cc1C`, for which the call was inactive.

Regarding `Cc1ccc([N+](=O)[O-])c(C)c1`, the molecule was classed as inactive.

Regarding `CCCCOC(=O)C(C)O` (stereo not given), the molecule was called inactive.

For another test the target is unchanged. The test can be described thus: OT_PPARg_PPARgSRC1_1440: Odyssey Thera (OT) 24-hour Protein-Complementation Assay for Peroxisome Proliferator-activated Receptor Gamma/ SRC-1 Co-activator (AID 2283388).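 Further: nuclear to cytoplasmic ratio of reconstituted Venus YFP fluorescence in fixed imaged cells.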
Conditions: not given
The procedure, abridged:
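Cells carrying the PPARg/SRC-1 fragment-complementation reporter receive compound for 24 hours, are fixed and counterstained with Draq5, then imaged. Increased nuclear relative to cytoplasmic YFP fluorescence above DMSO baseline indicates binding activity.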
As for `CCCCCCCC/C=C\CCCCCCCC(=O)OCC(O)CO` (stereo not given), the molecule was called inactive.

Take `COCCOCCC[Si](C)(O[Si](C)(C)C)O[Si](C)(C)C`: the result was inactive.

Turning to `CCC(Cc1c(I)cc(I)c(N)c1I)C(=O)O` (stereo not given), the molecule was classed as inactive.

As for `CCCCOC(=O)[C@H](C)O`, the outcome was inactive.

For the molecule `N#Cc1ccccc1O`, the molecule was classed as inactive.

In the case of `CC(=O)CCC(C)C`, the molecule was classed as inactive.

Take `CCCCCCCCCc1ccc(OCCO)cc1`: the outcome was inactive.

As to `O=C1C=CC(=O)N1c1ccccc1`, the call was inactive.

Take `CC(C)OC=O`: the molecule was classed as inactive.

Take `CC(C)(C)c1cc(CCC(=O)OCC(COC(=O)CCc2cc(C(C)(C)C)c(O)c(C(C)(C)C)c2)(COC(=O)CCc2cc(C(C)(C)C)c(O)c(C(C)(C)C)c2)COC(=O)CCc2cc(C(C)(C)C)c(O)c(C(C)(C)C)c2)cc(C(C)(C)C)c1O`: the result was inactive.

Take `CCCCCCCCCCCCC[N+](C)(C)Cc1ccccc1`: the outcome was inactive.

Take `CC(C)(C)c1cc(Cc2cc(C(C)(C)C)c(O)c(C(C)(C)C)c2)cc(C(C)(C)C)c1O`: the result was inactive.

Turning to `Cc1ccc(O)c(-n2nc3ccccc3n2)c1`, the molecule was called inactive.

Regarding `CC(C)Nc1ccc(NC(C)C)c2c1C(=O)c1ccccc1C2=O`, the molecule was classed as inactive.

As for `CCOC(=O)C1CC(=O)C(=C(O)C2CC2)C(=O)C1` (stereo not given), the outcome was inactive.

Turning to `CCCCC(CC)COC(=O)c1ccc(N(C)C)cc1` (stereo not given), the result was inactive.

For the molecule `OCC1CCCO1` (stereo not given), the outcome was inactive.

Turning to `F[Si-2](F)(F)(F)(F)F`, the result was inactive.

Turning to `CCN=C1C=CC(=C(c2ccc(N(CC)CC)cc2)c2ccc(N(CC)CC)cc2)c2ccccc21`, the molecule was called inactive.

For `C[C@]12CC[C@H]3C(=CCc4cc(O)ccc43)[C@@H]1CCC2=O`, the molecule was classed as inactive.

In the case of `CCCCCCCC/C=C\CCCCCCCC(=O)N(C)CC(=O)O`, the molecule was classed as inactive.

On to `CCCCCCCCCCCCCC[P+](CCCC)(CCCC)CCCC`, for which the call was inactive.

For the molecule `CCc1cc(Cc2cc(CC)c(N)c(CC)c2)cc(CC)c1N`, the call was inactive.

For `CCOC(OCC)OCC`, the molecule was called inactive.

Turning to `O=C(c1ccccc1)c1ccc(O)cc1O`, the molecule was called inactive.

In general, AC50 refers to the midpoint of the concentration-response curve, whichever way the signal moves. Regarding `CCN=c1cc2oc3cc(NCC)c(C)cc3c(-c3ccccc3C(=O)OCC)c-2cc1C`, the half-maximal activity concentration (AC50) is 4.08 µM (active).

Turning to `Cc1ccc([N+](=O)[O-])c(C)c1`, the molecule was called inactive.

Take `CCCCOC(=O)C(C)O` (stereo not given): the molecule was classed as inactive.

Read-out in the next test: not listed separately
The test can be described thus: CEETOX_H295R_11DCORT: CeeTox H295R High-throughput Steroidogenesis Assay for 11-Deoxycortisol (11DCORT) (AID 2283432; active means hit-call score of the fitted dose curve at least 0.9, where 1 is the maximum; inactive means score below 0.9;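 on AC50: human adrenal H295R cells prestimulated with 10 µM forskolin for 48 h; 11-deoxycortisol secreted into the medium measured by LC-MS/MS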). As to conditions: actives raise or lower the signal. The method, boiled down: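 Steroidogenesis in human H295R cells: 48 h chemical exposure after forskolin priming, 11-deoxycortisol measured by LC-MS/MS.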
Consider `Cc1cccc(C)n1`, for which the molecule was classed as inactive.

In the case of `N#Cc1ccccc1O`, the result was inactive.

Take `CCCCCCCCCc1ccc(OCCO)cc1`: the call was inactive.

`O=C1C=CC(=O)N1c1ccccc1`: the result was inactive.

On to `CCCCCCCCCCCCC[N+](C)(C)Cc1ccccc1`, for which the AC50 is 0.287 µM (active).

For `CC1CCCCC1`, the call was inactive.

Consider `O=C1c2ccccc2C(=O)c2c(Cl)cccc21`, for which the result was inactive.

Consider `CCCCC(CC)COC(=O)c1ccc(N(C)C)cc1` (stereo not given), for which the outcome was inactive.

Take `CCOCOCC`: the molecule was classed as inactive.

Take `C[C@]12CC[C@H]3C(=CCc4cc(O)ccc43)[C@@H]1CCC2=O`: the AC50 was 17.8 µM (active).

Read-out in the next test: not listed separately
The test can be described thus: CEETOX_H295R_OHPREG: CeeTox H295R High-throughput Steroidogenesis Assay for OH-Pregnenolone (OHPREG) (AID 2283434; active means hit-call score of the fitted dose curve at least 0.9, where 1 is the maximum; inactive means score below 0.9). As to conditions: actives raise or lower the signal. The method, boiled down: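 Hormone levels in spent medium were measured by tandem mass spectrometry following liquid-liquid extraction. Cells (H295R) had been forskolin-stimulated (10 uM, 48 h) before a 48 h chemical exposure at 0.1% DMSO, with activity fitted in both directions against DMSO.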
As to `Cc1cccc(C)n1`, the molecule was classed as inactive.

On to `N#Cc1ccccc1O`, for which the molecule was called inactive.

In the case of `CCCCCCCCCc1ccc(OCCO)cc1`, the molecule was classed as inactive.

Regarding `O=C1C=CC(=O)N1c1ccccc1`, the molecule was called inactive.

`CCCCCCCCCCCCC[N+](C)(C)Cc1ccccc1`: the AC50 was 0.59 µM (active).

As for `CC1CCCCC1`, the call was inactive.

As to `O=C1c2ccccc2C(=O)c2c(Cl)cccc21`, the call was inactive.

`CCCCC(CC)COC(=O)c1ccc(N(C)C)cc1` (stereo not given): the AC50 was 6.35 µM (active).

Take `CCOCOCC`: the molecule was classed as inactive.

As for `C[C@]12CC[C@H]3C(=CCc4cc(O)ccc43)[C@@H]1CCC2=O`, the AC50 is 3.5 µM (active).
